Source: PubChem BioAssay
ELG1 genotoxic: qHTS screen for small molecules that induce genotoxicity in human embryonic kidney (HEK293T) cells expressing luciferase-tagged ELG1; HEK293T ELG1-luciferase reporter, luminescence, 16 h; Potency, µM (titrated, usually from 46 µM), most hits filed as activators; actives 1.3% (n = 330,000); further: nearly all actives have a fitted effect of over 60% in size
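After overnight (16 hr) compound treatment at 37 °C, ELG1-luciferase HEK293T cells were lysed with ONE-Glo; luminescence quantified 30 min later at room temperature.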
SMN2 splice up: qHTS Assay for Enhancers of SMN2 Splice Variant Expression | HEK293 SMN2-luciferase splicing reporter, luminescence, 30-36 h | Potency, µM (highest dose often 46.1 µM), hits mostly activators | actives 2.8% (n = 210,000) | AID 1458, 2008; further: nearly all actives have a fitted effect of over 55% in size
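qHTS luciferase splicing reporter: luminescence rises when SMN2 exon 7 is included in transfected HEK293 cells. Compound exposure lasted 30-36 h at 37C, with 4.5 mM final sodium butyrate as control, followed by a ONE-Glo read.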
NPC1 promoter act: qHTS Assay for NPC1 Promoter Activators | Huh7 NPC1 promoter luciferase reporter, 24 h | Potency, µM (series often up to 9.22 µM), usual class: activators | actives 2.4% (n = 320,000) | AID 485313, 2010; further: nearly all actives have a fitted effect of over 60% in size
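Luciferase expression driven by the NPC1 promoter was measured in stably transfected Huh7 cells after a 24 h compound incubation, using a luciferase reagent and a luminescence read.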
Rab9 promoter act: qHTS Assay for Rab9 Promoter Activators. Huh7 Rab9 promoter-luciferase reporter, luminescence, 24 h. Potency, µM (doses to about 9.22 µM), actives largely listed as activators. actives 2.8% (n = 320,000). AID 485297, 2010; further: nearly all actives have a fitted effect of over 60% in size
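Stable Rab9-luc Huh7, 1500 cells/well, 2 h settle; cmpd in DMSO, 24 h, 37 °C/5% CO2; luciferase reagent 10 min RT; luminescence.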
FLuc counter: qHTS profiling assay for firefly luciferase inhibitor/activator using purifed enzyme and Km concentrations of substrates (counterscreen for miR-21 project) | Luciferin 4-monooxygenase (Photinus pyralis), P08659 | purified FLuc, Km substrates, luminescence inhibition | Potency, µM (titrated, usually from 57.5 µM), usual class: inhibitors | actives 6.9% (n = 360,000) | AID 588342, 2011; further: nearly all actives have a fitted effect of over 55% in size
Target sequence (P08659 whole entry, looked up): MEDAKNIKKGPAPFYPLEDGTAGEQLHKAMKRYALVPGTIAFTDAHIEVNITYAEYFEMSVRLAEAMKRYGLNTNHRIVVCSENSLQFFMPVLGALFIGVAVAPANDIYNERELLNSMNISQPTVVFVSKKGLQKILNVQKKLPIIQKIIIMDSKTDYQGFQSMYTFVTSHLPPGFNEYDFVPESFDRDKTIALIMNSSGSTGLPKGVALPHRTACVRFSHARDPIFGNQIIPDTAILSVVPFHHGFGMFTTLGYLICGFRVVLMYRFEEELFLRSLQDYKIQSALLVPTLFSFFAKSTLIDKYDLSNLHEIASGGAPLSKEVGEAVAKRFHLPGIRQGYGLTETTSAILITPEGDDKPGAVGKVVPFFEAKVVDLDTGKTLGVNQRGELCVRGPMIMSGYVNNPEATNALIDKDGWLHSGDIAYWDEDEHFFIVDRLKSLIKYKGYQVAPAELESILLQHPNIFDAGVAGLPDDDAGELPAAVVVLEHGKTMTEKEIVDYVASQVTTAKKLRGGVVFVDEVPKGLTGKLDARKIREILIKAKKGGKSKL
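Biochemical qHTS of compounds, final roughly 60 µM downward over six points, against 10 nM purified firefly luciferase using Km concentrations of substrates (10 uM D-luciferin, 10 uM ATP) in Tris acetate pH 7.5 buffer; luminescence output.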
Numbers stand for hits; i = inactive; ? = inconclusive; nt = no result shown; [ ] = dose if it differs, or a comment. A selection: hits, their analogues and other compounds. The true share with any hit is near 7.4%. The call rests on the fitted dose curve; in most records, active means well fitted curve in the direction sought with a large enough effect; inconclusive means small, poorly fitted or top-dose-only effect, or another doubt; inactive means no such curve, though single readings can be large; an effect the other way counts as inactive or inconclusive.

SMILES | ELG1 genotoxic | SMN2 splice up | NPC1 promoter act | Rab9 promoter act | FLuc counter
O=C(N/N=C/c1ccc2c(c1)OCO2)c1cc(-c2ccccc2)nc2ccccc12 | i | i[1.84 µM] | i | i | 10.7µM
Cc1cccc(Cn2cccc2CNS(=O)(=O)c2ccc(C)c(C)c2)c1 | nt | nt | nt | nt | i
COC(=O)c1cc([N+](=O)[O-])c(-n2cncn2)c([N+](=O)[O-])c1 | i | nt | i | i | i
C#CCOCCOCCOCCNc1nc(N2CCN(C(=O)[C@H](CC(N)=O)n3cc([C@@H](N)C(C)C)nn3)CC2)nc(N2CCN(C(=O)[C@H](CC(N)=O)n3cc([C@@H](N)C(C)C)nn3)CC2)n1 | i | nt | nt | nt | nt
COCCNS(=O)(=O)c1ccc(-c2ccc(S(=O)(=O)NCCOC)cc2)cc1 | ? | 20µM | ? | 1µM | 4.3µM
O=C(O)c1ccc(-n2cc(C(=O)c3ccccc3O)cn2)cc1 | i | nt | i | i | 15µM
COc1cccc(NC(=O)CSC2=Nc3ccccc3C3=NC(CCC(=O)NCCc4ccccc4)C(=O)N23)c1 (stereo not given) | nt | nt | nt | nt | i
COc1cc(OC)c(NC(=O)n2ncc3cc(Cl)ccc32)cc1Cl | nt | nt | nt | nt | i
Cc1ccc(C)n1-c1nnc(N2CCCC(C(=O)NCc3cccc(Cl)c3)C2)s1 (stereo not given) | nt | i | nt | nt | i
Cc1ccc(CNC(=O)c2ccc(Cn3cc(-c4ccc(C)cc4)nc3-c3ccncc3)cc2)cc1 | ? | nt | ? | 2.82µM | 10.7µM
Cc1cccc(Nc2c([N+](=O)[O-])c(=O)n(C)c3ccccc23)c1 | i | i[1.84 µM] | i | i | 21µM
CCc1cccc(C)c1NC(=O)c1cc(CN2CCCC2)on1 | nt | nt | nt | nt | i
Cc1ccc(C(=O)NC2CCN(Cc3ccccc3)CC2)cc1S(=O)(=O)N1CCOCC1 | 18µM | nt | i | i | i
CCCOc1ccc(C(=O)Nc2ccc(S(=O)(=O)Nc3onc(C)c3C)cc2)cc1 | i | i | i | i | 8.5µM
O=C(Nc1nc2ccc(F)cc2s1)C1=COCCO1 | ? | nt | 0.708µM | 0.282µM | 0.426µM
COc1cc(/C=N/N=C(/N)c2nonc2N)cc(Br)c1OCc1ccccc1C | i | i | i | i | i
Nn1cnnc1SCC(=O)Nc1ccc(C2CCCCC2)cc1 | ? | ? | 3.5µM | ? | 5.4µM
COc1ccc(S(=O)(=O)Nc2cccc(-c3ccc(N4CCCCCC4)nn3)c2)cc1 | nt | nt | nt | nt | 6.7µM
O=C(Nc1ccc2c(c1)OCO2)c1ccc2c(c1)OCO2 | ? | 5µM | 0.79µM | 0.56µM | 2.1µM
Cc1cn2c(=O)c(S(=O)(=O)NCc3ccc(F)cc3)c(C)nc2s1 | nt | nt | nt | nt | i
Cc1occc1C(=O)N/N=C/c1ccc(OCc2ccccc2)cc1 | ? | nt | ? | 2.8µM | ?
O=C(/C=C/c1ccc2c(c1)OCO2)c1ccccn1 | ? | nt | 2.2µM | 3.5µM | 0.34µM
COc1ccc(/C=N/NC(=S)Nc2cccc(C(=O)O)c2)cc1OC | i | i | i | i | 5.4µM
Cc1ccc(-c2ccc(=O)n(CC(=O)NCCc3ccccc3)n2)cc1 | nt | nt | nt | nt | i
O=Nc1ccc(NOC(=O)c2ccccc2Br)cc1 | i | i | i | i | 0.24µM
SMILES | ELG1 genotoxic | SMN2 splice up | NPC1 promoter act | Rab9 promoter act | FLuc counter
COc1ccc(C)cc1NC(=O)c1ccc2c(=O)n3c(nc2c1)CCCCC3 | i | i | i | i | i
O=C(Cn1cnc2c(NCc3ccccc3)ncnc21)NCc1nc2ccccc2[nH]1 | i | nt | nt | nt | nt
CCOC(=O)CSc1nc2cccnc2n1C | i | i | i | i | i
O=[N+]([O-])c1cccc(-c2ccc(SCc3cccnc3)nn2)c1 | i | i | i | ? | ?
COc1ccc(S(=O)(=O)N2CCOC23CCN(S(=O)(=O)c2ccc(Cl)cc2)CC3)cc1 | i | nt | i | i | i
CCCOc1ccc(-c2nc(=S)[nH][nH]2)cc1 | ? | 13µM | i | ? | ?
C=CCOC(=O)C(=O)/C=C/c1csc2ccccc12 | ? | nt | i | i | 26.9µM
CC(=O)Nc1nonc1NC(=O)c1ccc(C(C)(C)C)cc1 | i | ? | ? | 3.55µM | ?
O=S(=O)(NCCC1=CCCCC1)c1ccc(Br)cc1 | i | nt | i | i | i
O=c1c(CCc2ccccc2)nc2cnc(Oc3cccc(Cl)c3)nc2n1C[C@H]1CCCO1 | nt | i | nt | nt | nt
CCOc1ccc(C(=O)COC(=O)c2cc(=O)[nH]c3ccccc23)cc1 | i | nt | i | i | 1.35µM
CCC(=O)c1ccc(O)cc1 | i | i | i | i | i
COc1cc(NC(=O)Nc2nnc(N3CCCCCC3)s2)cc(OC)c1 | nt | nt | nt | nt | i
Cc1cc(C(=O)N/N=C/c2c[nH]c3ccccc23)c(C)o1 | i | i | i | i | 19µM
COc1cc2c(cc1OC)CN(c1ccc(F)cc1[N+](=O)[O-])CC2 | i | nt | i | ? | 12µM
CCN1C(=O)CC(c2ccc(OC(C)C)cc2)C1=O (stereo not given) | i | nt | i | i | i
COc1ccc(C(=O)Nc2ccc(-c3nnn(CC(=O)N4CCN(C(=O)c5ccco5)CC4)n3)cc2)cc1 | i | i | i | i | 13µM
O=C(Nc1ccc(Br)cc1)c1cc2ccccn2n1 | ? | nt | 0.562µM | 0.316µM | 0.953µM
Clc1ccc(-c2nnn(Cc3nc4ccccc4s3)n2)cc1 | ? | i | i | i | 19µM
Cc1cc(OC(C)C(=O)N2CCN(c3ccccc3)CC2)c2c(C)c(C)c(=O)oc2c1 (stereo not given) | i | nt | i | i | i
COc1ccc(NC(=O)c2ccco2)cc1NC(=O)c1cc2ccccc2o1 | i | nt | i | i | i
CCNc1ncc2nc(CCc3ccccc3)c(=O)n(C)c2n1 | nt | 12.6µM | nt | nt | nt
O=C(CCCOc1ccc(Cl)cc1)N1CCOCC1 | ? | i | i | i[1.84 µM] | i
CC1CCC(NC(=O)CCNC(=O)c2ccc(Br)cc2)CC1 (stereo not given) | ? | nt | 4.5µM | 2.5µM | ?
Cc1ccc(C)c(S(=O)(=O)N2CCN(C(=O)/C=C/c3ccco3)CC2)c1 | i | nt | i | i | i
SMILES | ELG1 genotoxic | SMN2 splice up | NPC1 promoter act | Rab9 promoter act | FLuc counter
CCOC(=O)c1cnn2c(C)cc(-c3ccc(F)cc3)nc12 | ? | 11.2µM | 2.82µM | 3.55µM | 12µM
O=C(Nc1nc2n(n1)C(c1ccc(Cl)cc1)C=C(c1ccccc1)N2)c1ccco1 (stereo not given) | nt | nt | nt | nt | i
CCc1ccc(NC(=O)CSc2c(C)cnc3c2c(=O)n(C)c(=O)n3C)cc1 | nt | nt | nt | nt | i
Cc1ccc(-n2nnc3c(SCC(=O)NCc4ccco4)ncnc32)cc1 | i | i | i | i | 13.5µM
CCOc1ccccc1Nc1nnc(-c2cc3cc(OC)ccc3oc2=O)s1 | nt | nt | nt | nt | i
COc1ccc(N2C(=O)CC(NNC(=O)c3cccnc3)C2=O)cc1 (stereo not given) | i | nt | i | i | i
C=CCn1c(-c2ccc(OC)cc2)csc1=Nc1c(C)n(C)n(-c2ccccc2)c1=O | i | i | i | i | i
Cc1ccc(C(=O)NCC(=O)NCCCc2ccccc2)s1 | i | nt | i | i | i
